From publication PMC5540273 (PLoS ONE, 2017)

Legend:
Conditions in all cases: concentration: 1 μM, replicates: in singlicate; n = 1
[1] = test system: HIPK2
[2] = test system: HIPK3
[3] = test system: HIPK4
[4] = test system: HPK1
[5] = test system: HUNK
[6] = test system: ICK
[7] = test system: IGF1R
[8] = test system: T1, IKK-alpha
T1 construct: gene CHUK

[9] = test system: T2, IKK-beta
T2 construct: gene IKBKB

[10] = test system: T3, IKK-epsilon
T3 construct: gene IKBKE

[11] = test system: INSRR
[12] = test system: INSR
[13] = test system: IRAK1
[14] = test system: IRAK3
[15] = test system: IRAK4
[16] = test system: ITK
[17] = test system: JAK1(JH1domain-catalytic)
[18] = test system: JAK1(JH2domain-pseudokinase)
[19] = test system: JAK2(JH1domain-catalytic)
[20] = test system: JAK3(JH1domain-catalytic)
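Note: KINOMEscan kinase panel screen.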

SMILES | %Inh [1] | %Inh [2] | %Inh [3] | %Inh [4] | %Inh [5] | %Inh [6] | %Inh [7] | %Inh [8] | %Inh [9] | %Inh [10] | %Inh [11] | %Inh [12] | %Inh [13] | %Inh [14] | %Inh [15] | %Inh [16] | %Inh [17] | %Inh [18] | %Inh [19] | %Inh [20]
Nc1nccc2scc(-c3ccc4c(c3)CCN4C(=O)Cc3cc(F)ccc3F)c12 [GSK2587663] | 0% | 6% | 0% | 28% | 14% | 0% | 13% | 5% | 0% | 5% | 0% | 0% | 17% | 10% | 7% | 18% | 14% | 0% | 0% | 0%
FC(F)(F)c1ccc(-c2cc(-c3c[nH]nc3-c3ccccn3)ccn2)cc1 [GW599550] | 0% | 21% | 0% | 26% | 0% | 0% | 28% | 0% | 0% | 47% | 0% | 0% | 25% | 5% | 3% | 11% | 29% | 0% | 14% | 0%
Cc1cc(N2CCC(NS(=O)(=O)c3ccc(F)cc3)CC2)nc(Nc2cccc(C#N)c2)n1.O=C(O)C(F)(F)F [GSK1653537] | 47% | 0% | 0% | 43% | 25% | 0% | 0% | 12% | 2% | 7% | 0% | 0% | 0% | 0% | 4% | 1% | 7% | 0% | 6% | 0%
CCn1c(-c2ccncc2)nc2cnccc21 [SB-735216] | 18% | 24% | 15% | 0% | 27% | 10% | 0% | 20% | 23% | 10% | 0% | 7% | 6% | 0% | 17% | 0% | 15% | 12% | 10% | 0%
Cc1ccc(NC(=O)c2cccc(C#N)c2)cc1-c1ccc(C(=O)Nc2ccncc2)cc1 [GSK1398463] | 0% | 8% | 0% | 40% | 0% | 35% | 14% | 32% | 36% | 15% | 2% | 6% | 24% | 9% | 21% | 16% | 3% | 6% | 39% | 0%
CC(C)(C)c1ccc(-n2cnc3c(N)ncnc32)cc1 [SKF-97263] | 0% | 6% | 0% | 60% | 14% | 17% | 11% | 0% | 7% | 19% | 6% | 21% | 0% | 7% | 0% | 6% | 7% | 82% | 24% | 0%
Cn1ccc2ncnc(Oc3ccc(NC(=O)Nc4cccnc4)c(Cl)c3)c21 | 4% | 0% | 6% | 11% | 24% | 0% | 16% | 13% | 10% | 0% | 0% | 6% | 0% | 12% | 6% | 11% | 12% | 4% | 0% | 21%
Nc1nc(-c2cccnc2)c(-c2ccnc3ccccc23)s1 [GW684083] | 0% | 0% | 0% | 28% | 0% | 0% | 13% | 20% | 0% | 21% | 0% | 2% | 42% | 16% | 1% | 15% | 6% | 0% | 0% | 0%
Cl.Cn1ccc(-c2cccc(Nc3ccnc4cc(-c5nccs5)ccc34)c2)n1 [GW525701] | 0% | 0% | 0% | 34% | 22% | 11% | 21% | 30% | 11% | 31% | 0% | 0% | 41% | 0% | 15% | 7% | 18% | 0% | 0% | 0%
Nc1nc(-c2ccccn2)c(-c2ccnc3ccccc23)s1 [GW548057] | 5% | 15% | 0% | 20% | 8% | 7% | 9% | 8% | 0% | 22% | 0% | 0% | 33% | 0% | 0% | 5% | 28% | 5% | 22% | 0%
